# High-throughput results deposited in PubChem by National Center for Advancing Translational Sciences (NCATS).
# PTHR1 agonist: qHTS for PTHR1 Agonists: Primary Screen. Parathyroid hormone/parathyroid hormone-related peptide receptor (Homo sapiens), Q03431. HEK293 GP2 PTHR1 cells, GloSensor cAMP luminescence, 1 h. Potency, µM (doses to about 115 µM), inactives show at the top dose activation, usual class: activators. 410,000 tested, 0.075% active; also: nearly all actives have a fitted effect of over 55% in size
# Target sequence (Q03431 whole entry, looked up): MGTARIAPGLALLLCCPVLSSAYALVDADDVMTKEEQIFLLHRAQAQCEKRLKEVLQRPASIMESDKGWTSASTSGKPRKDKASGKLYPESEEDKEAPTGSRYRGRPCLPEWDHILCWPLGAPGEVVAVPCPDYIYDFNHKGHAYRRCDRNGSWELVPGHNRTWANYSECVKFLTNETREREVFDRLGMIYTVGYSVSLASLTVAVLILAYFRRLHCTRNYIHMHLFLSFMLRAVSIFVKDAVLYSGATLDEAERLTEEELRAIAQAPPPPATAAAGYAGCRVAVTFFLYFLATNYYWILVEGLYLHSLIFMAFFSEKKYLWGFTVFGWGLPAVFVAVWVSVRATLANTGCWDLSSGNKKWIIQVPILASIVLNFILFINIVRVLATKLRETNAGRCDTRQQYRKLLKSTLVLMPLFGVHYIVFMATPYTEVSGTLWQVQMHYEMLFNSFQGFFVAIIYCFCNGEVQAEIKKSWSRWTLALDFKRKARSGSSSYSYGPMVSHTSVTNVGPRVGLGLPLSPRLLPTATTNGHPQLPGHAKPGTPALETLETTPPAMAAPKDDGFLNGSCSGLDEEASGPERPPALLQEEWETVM
#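 HEK-293-derived GP2 cells expressing PTHR1 and a GloSensor cAMP reporter, 3,000/well, plated overnight, given luciferin plus IBMX (each 0.5 mM as added) for 1 h at 37 °C, then compound for 1 h at 37 °C. Luminescence was read after 15 min at room temperature.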
# GCN5L2 inh: qHTS Assay for Inhibitors of GCN5L2. 390,000 tested, 0.21% active. Potency, µM (top dose mostly 58.9 µM), for the others: at the top dose activity change, negative = inhibition, most hits filed as inhibitors. AID 504327, 2011. Histone acetyltransferase KAT2A (Homo sapiens), Q92830. GCN5L2 HAT assay, ThioGlo1 CoA-SH fluorescence; also: % is scaled to controls: 0 for no effect and ±100 for the full control effect
#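 GCN5L2 (20 nM) in 50mM HEPES pH 7.5, 0.1mM EDTA, 0.01% Tween-20 preincubated 15 min with compounds at room temperature. Reaction started with H3(1-25) 75uM, acetyl-CoA 70uM, ThioGlo1 50uM; CoA-thiol fluorescence (Ex340/Em540) read at 0 and 20 min.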
# GLP1R ag: qHTS of GLP-1 Receptor Agonists; 380,000 tested, 0.007% active; HEK293 GLP-1R CRE-luciferase, luminescence, 4-6 h; cells express a hypersensitive GLP-1R form; Glucagon-like peptide 1 receptor (Homo sapiens), P43220; Potency, µM (highest dose often 45.6 µM), for the others: top-dose activation, actives largely listed as activators; also: % of control where 0% means no effect
# RGS4 inh: Inhibitors of Regulator of G Protein Signaling (RGS) 4: qHTS. Transcreener GDP fluorescence polarization, RGS4-accelerated GTP hydrolysis. Potency, µM (highest dose often 114 µM), for inactives: at the highest dose activity change, negative = inhibition, actives largely listed as inhibitors. 390,000 tested, 0.039% active; also: % is scaled to controls: 0 for no effect and ±100 for the full control effect; nearly all actives have a fitted effect of over 75% in size
#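 MLSMR compounds (23 nl, pin-transferred) preincubated 10 min at room temperature with a 500nM (2x) first reagent, then RGS4 at 900nM (2x) plus Transcreener GDP mix added; fluorescence polarization (620/688 nm) read before and after 90 min at 30 °C.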
# GLP1R cytotox: qHTS of GLP-1 Receptor Inverse Agonists: Cytotox Screen; HEK293 cAMP-luciferase reporter cells, luminescence, 24 h; Potency, µM (doses to about 38.3 µM), for the others: at the top dose activity change, negative = inhibition, hits mostly inhibitors; 410,000 tested, 0.13% active;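 also: loss of luciferase light is scored as toxicity; % is scaled to controls: 0 for no effect and ±100 for the full control effect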
#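 Compound-treated cells are incubated 24 hr at 37 deg C under 5% CO2 after a 12 hour attachment period, then luciferase detection reagent is added and luminescence is measured following 12 min at room temperature; lowered signal indicates toxicity.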
# GLP-1R inv ag: qHTS of GLP-1 Receptor Inverse Agonists (Inhibition Mode) | HEK293 GLP-1R CRE-luciferase, luminescence, 24 h; GLP-1R form is constitutively active | Potency, µM (series often up to 38.3 µM), for the others: at the highest dose activity change, negative = inhibition, usual class: inhibitors | 410,000 tested, 1.6% active | AID 624417, 2012; also: % is scaled to controls: 0 for no effect and ±100 for the full control effect; nearly all actives have a fitted effect of over 55% in size
#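 Constitutively active GLP-1R drives a cAMP-responsive luciferase in stably transfected HEK293 cells; test compounds are added after overnight (12 h) attachment and left 24 hr, and signal loss in luminescence marks inhibition.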
# * = called active by the depositor; i = inactive; ? = inconclusive; · = not tested or not shown; [ ] = another dose, or the depositor's remark. Rows were chosen to be rich in hits. Some 1.8% of all compounds tested hit in one or more screens of this group. Calls follow the shape of the dose curve; as a rule, active = well fitted curve in the direction sought with a large enough effect; inconclusive = small, poorly fitted or top-dose-only effect, or another doubt; inactive = no such curve, though single readings can be large; an effect the other way counts as inactive or inconclusive. Potency is read from the fitted curve at half-maximal effect.
SMILES,PTHR1 agonist,GCN5L2 inh,GLP1R ag,RGS4 inh,GLP1R cytotox,GLP-1R inv ag
O=C(CN1C(=O)c2cccc3cccc1c23)NCc1cccnc1,-3.6%,31.6µM*,8.0%,-23.6%,31.9%,-29.3%
Cc1cccc(NC(=O)N(C)Cc2cccs2)c1,i,31.6µM*,-6.7%,44.1%,-12.8%,-0.6%
CN(C)c1ccc(CNC(=O)c2sc3ncccc3c2-n2cccc2)cc1,?,-6.7%,·,-5.7%,-10.1%,-6.3%
CCOC(=O)c1c(/N=C/N(C)C)sc(/C=N/Nc2ccccc2)c1-c1ccccc1,i,?,8.5%,-22.3%[11.4 µM],-5.9%,?
CC1(Cc2ccccc2OC(F)(F)F)C(=O)Nc2cc(-c3ccccc3Cl)ccc21 (stereo not given),-81.0%,·,5.3%,·,?,5.62µM*
Cc1ccc(C)c(C(=O)Cn2ncc(Cl)c(Cl)c2=O)c1,-9.1%,-10.8%,-28.8%,0.7%,10µM*,0.0%
COc1ccc(C2NC(c3ccc4c(c3)OCO4)=CC(c3ccccc3O)N2)cc1OC (stereo not given),·,·,·,-24.0%,·,·
CC1(C(=O)Nc2ccc3c(c2)OCCO3)CSCC(=O)N1CC(F)(F)F (stereo not given),i,·,·,·,-14.5%,13.0%
CC(C)C(=O)Nc1nc2c(ncn2[C@H]2CC(O)[C@@H](CO)O2)c(=O)[nH]1 (stereo not given in full),·,·,·,2.4%,·,·
Cc1cc(C(=O)Nc2cccc(C(=O)O)c2)oc1C,-18.3%,-18.6%,-32.0%,-2.8%[11.4 µM],-1.0%,1.26µM*
CN(C)C(CNC(=O)c1ccc(Br)cc1)c1ccco1 (stereo not given),i,15.6%,10.9%,2.6%,0.8%,-27.9%
Cc1occc1-c1nnc(SCC(=O)NC2CCC(C)CC2)o1 (stereo not given),i,-2.8%,-7.0%,-35.0%,4.5%,-16.1%
CC(C)NC(=O)CN(Cc1ccc(F)cc1)C(=O)CCC(=O)Nc1ccccn1,-19.2%,-2.4%,-2.0%,-5.5%,11.2%,2.8%
COc1ccccc1OCCn1cc(C(=O)c2ccco2)c2ccccc21,-4.1%[57.5 µM],-2.7%,-6.2%,-18.4%,-13.8%,12.6µM*
CCN1C(=O)[C@H]2[C@@H](c3ccc(-c4cccc(Cl)c4)cc3)N3CCCC[C@@]3(C(=O)OC)[C@H]2C1=O,-8.1%,-7.6%,-1.0%,-8.3%,-23.9%,10µM*
COc1ccc(OC)c(NC(=O)CN(c2ccc(C)cc2)S(=O)(=O)c2c(C)noc2C)c1,i,-19.6%,4.3%,-35.2%,-23.0%,10µM*
CCCN(CCC)CCCNC(=O)C1CCC(CNS(=O)(=O)c2ccc(NC(C)=O)cc2)CC1 (stereo not given),i,0.4%,·,-0.8%,4.9%,9.6%
COc1cc2c(cc1OC)C(COc1ccccc1OC)N(C(=O)c1ccc(S(=O)(=O)N3CCCC3)cc1)CC2 (stereo not given),-35.2%,3.5%,5.0%,-14.9%,12.8%,17.0%
CN(c1ccccc1)S(=O)(=O)c1cccc(NC(=O)CSc2ncc(C(F)(F)F)cc2Cl)c1,-1.8%,-9.2%,-3.9%,-4.8%,9.8%,10µM*
CC1CCC2(CC1)NC(=O)N(CC(=O)N(Cc1ccccc1)C(C)(C)C)C2=O (stereo not given),i,-4.7%,-6.4%,-34.2%,5.6%,7.4%
O=C(CCCN1CCN(c2ccccc2)CC1)c1ccc(F)cc1,-23.0%,·,-2.7%,·,-9.5%,12.7%
Cc1cc(Nc2ccccc2C(=O)O)n(-c2cccc(Cl)c2)n1,-34.9%,-24.7%,-8.0%,16.6%,2.3%,-35.1%
CC[C@H](C)[C@H](NC(=O)[C@H](Cc1ccc(O)cc1)NC(=O)[C@@H](NC(=O)[C@H](CCCN=C(N)N)NC(=O)[C@@H](N)CC(=O)O)C(C)C)C(=O)N[C@@H](Cc1cnc[nH]1)C(=O)N1CCC[C@H]1C(=O)N[C@@H](Cc1ccccc1)C(=O)N[C@@H](Cc1cnc[nH]1)C(=O)N[C@@H](CC(C)C)C(=O)O,·,9.5%,·,·,·,·
Cc1c(NS(=O)(=O)c2ccc(Br)cc2)c(=O)n(-c2ccccc2)n1C,i,-2.1%,2.2%,2.5%,3.7%,11.6%
CCOC(=O)c1c(NC(=O)C(C)NCc2ccco2)sc2c1CCC(C)C2 (stereo not given),i,1.7%,13.9%,-6.3%,?,3.98µM*
SMILES,PTHR1 agonist,GCN5L2 inh,GLP1R ag,RGS4 inh,GLP1R cytotox,GLP-1R inv ag
COc1ccc(CN(CCC#N)CCC2(c3ccccc3)CC(C)N(C)CC2C)cc1OC (stereo not given),i,-0.5%,2.8%,12.7%,?,10µM*
CCOc1ccc(S(=O)(=O)NC2CCCCC2C)cc1 (stereo not given),-26.5%,·,-2.8%,-8.4%,4.2%,10µM*
CC(=O)c1ccc(S(=O)(=O)N(C)CCCC(=O)NCc2ccc3c(c2)OCO3)cc1,-44.3%,-11.4%,27.1%,-32.9%,4.0%,10.3%
Cc1c(/C=N/NC(=O)CNc2ccccc2)c2ccccn2c1C(=O)c1ccc(Cl)cc1,-23.1%,-8.5%,-31.4%,-8.1%,-16.5%,5.62µM*
CCS(=O)(=O)Nc1ccc(-c2cc(-c3ccccc3)c3cc(C)ccc3n2)cc1,i,-21.1%,-3.3%,-14.5%,-10.7%,7.08µM*
CCN1CCN(CCNC(=O)c2ccc3c(c2)N(Cc2ccc(F)cc2)C(=O)/C(=C/c2ccccc2)S3)CC1,i,-9.2%,-0.4%,-19.1%,?,10µM*
COc1cccc(NC(=O)CSc2nnc(-c3ccoc3C)n2-c2ccccc2)c1,-5.1%[57.5 µM],-3.0%,4.0%,-8.6%[11.4 µM],1.7%,11.2µM*
O=C1c2ccccc2CCCC12N=NCC2c1cccc2ccccc12 (stereo not given),i,-20.0%,0.3%,29.4%,13.1%,7.08µM*
COc1ccc(OCCCCn2c(C3CC(=O)N(c4cccc(Cl)c4)C3)nc3ccccc32)cc1 (stereo not given),-18.5%,-11.6%,·,-20.3%,0.8%,10µM*
O=C(CN1C(=O)/C(=C/c2ccc(C(F)(F)F)cc2)Sc2ccccc21)NCCCN1CCOCC1,i,-11.5%,17.1%,18.9%,-24.6%,?
Cc1ccc2c(c1)[C@H]1[C@H](CO2)[C@H](c2ccccc2)[C@]2(C)C(=O)Nc3ccc(Cl)cc3C(=O)N12,i,-9.7%,-1.8%,-26.0%,1.0%,6.31µM*
Cc1cc(C)n2nc(SCC(=O)NC3CCCCC3)nc2n1,i,-1.2%,11.0%,18.9%,8.8%,18.5%
CCCn1c(C2CCCN2c2nc(-c3cccc(Br)c3)cs2)nc2ccccc21 (stereo not given),24.0%,-7.1%,5.8%,-16.6%,4.47µM*,?
